{"source": "PubChem BioAssay AID1159580", "about": "(chemical genetic matrix, 2015)", "test": "chemical genetic growth profiling, strain panel (AID 1159580);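 further: tested at 20 µM; growth read once vehicle control cultures reached saturation at 30 °C; 1 = growth at the plate median or of vehicle wells; lower values mean less growth of the strain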", "details": "S. cerevisiae deletion strains, growth OD", "note": "Screen size: about 5,500 compounds; about 2,000 (36%) were called active. Inconclusive results (about 18%) are left out. This is one part of the list. Values without a mark were called inactive. No stated cut-off is given here; in the data, active means normalized growth mostly below about 0.91 (no sharp cut-off); inconclusive means no clear call, values can overlap the other calls; inactive means mostly above about 0.92.", "data": [{"smiles": "O=C(O)c1ccccc1Nc1cccc(C(F)(F)F)c1", "values": [{"measurement": "normalized growth", "setting": "locus YJR043C, strain POL32, active compounds read low", "value": "0.775 (active)"}, {"measurement": "normalized growth", "setting": "locus YJR066W, strain TOR1, active compounds read low", "value": "0.00921 (active)"}, {"measurement": "normalized growth", "setting": "locus YJR075W, strain HOC1, active compounds read low", "value": 0.93}, {"measurement": "normalized growth", "setting": "locus YKL009W, strain mrt4, active compounds read low", "value": 0.896}, {"measurement": "normalized growth", "setting": "locus YKL068W, active compounds read low", "value": 0.99}, {"measurement": "normalized growth", "setting": "locus YKL085W, strain MDH1 (second series), active compounds read low", "value": 0.957}, {"measurement": "normalized growth", "setting": "locus YKL085W, strain MDH1, active compounds read low", "value": 0.957}, {"measurement": "normalized growth", "setting": "locus YKL160W, strain elf1, active compounds read low", "value": "0.835 (active)"}, {"measurement": "normalized growth", "setting": "locus YKL190W, strain CNB1, active compounds read low", "value": 0.962}, {"measurement": "normalized growth", "setting": "locus YKR001C, strain vps1, active compounds read low", "value": "0.85 (active)"}, {"measurement": "normalized growth", "setting": "locus YKR026C, strain gcn3, active compounds read low", "value": "0.79 (active)"}, {"measurement": "normalized growth", "setting": "locus YKR091W, strain srl3, active compounds read low", "value": "0.826 (active)"}, {"measurement": "normalized growth", "setting": "locus YLL001W, strain dnm1, active compounds read low", "value": "0.833 (active)"}, {"measurement": "normalized growth", "setting": "locus YLL026W, active compounds read low", "value": "0.829 (active)"}, {"measurement": "normalized growth", "setting": "locus YLL041C, strain sdh2, active compounds read low", "value": "0.803 (active)"}, {"measurement": "normalized growth", "setting": "locus YLR027C, strain aat2, active compounds read low", "value": "0.865 (active)"}, {"measurement": "normalized growth", "setting": "locus YLR039C, strain RIC1, active compounds read low", "value": 0.808}, {"measurement": "normalized growth", "setting": "locus YLR058C, strain SHM2, active compounds read low", "value": 0.951}, {"measurement": "normalized growth", "setting": "locus YLR102C, strain apc9, active compounds read low", "value": 0.982}, {"measurement": "normalized growth", "setting": "locus YLR113W, strain HOG1, active compounds read low", "value": "0.137 (active)"}, {"measurement": "normalized growth", "setting": "locus YLR221C, strain rsa3, active compounds read low", "value": "0.838 (active)"}, {"measurement": "normalized growth", "setting": "locus YLR258W, strain gsy2, active compounds read low", "value": "0.83 (active)"}, {"measurement": "normalized growth", "setting": "locus YLR262C, strain YPT6 (second series), active compounds read low", "value": "0.634 (active)"}, {"measurement": "normalized growth", "setting": "locus YLR262C, strain YPT6, active compounds read low", "value": 0.821}, {"measurement": "normalized growth", "setting": "locus YLR268W, strain sec22, active compounds read low", "value": 0.914}, {"measurement": "normalized growth", "setting": "locus YLR320W, strain mms22, active compounds read low", "value": "0.833 (active)"}, {"measurement": "normalized growth", "setting": "locus YLR330W, strain CHS5, active compounds read low", "value": "0.883 (active)"}, {"measurement": "normalized growth", "setting": "locus YLR342W, strain FKS1 (second series), active compounds read low", "value": "0.713 (active)"}, {"measurement": "normalized growth", "setting": "locus YLR342W, strain FKS1, active compounds read low", "value": "0.831 (active)"}, {"measurement": "normalized growth", "setting": "locus YLR357W, strain rsc2, active compounds read low", "value": 0.873}, {"measurement": "normalized growth", "setting": "locus YLR370C, strain arc18, active compounds read low", "value": "0.808 (active)"}, {"measurement": "normalized growth", "setting": "locus YLR371W, strain rom2, active compounds read low", "value": 0.987}, {"measurement": "normalized growth", "setting": "locus YLR384C, strain iki3, active compounds read low", "value": "0.818 (active)"}, {"measurement": "normalized growth", "setting": "locus YLR418C, strain cdc73, active compounds read low", "value": "0.729 (active)"}, {"measurement": "normalized growth", "setting": "locus YML016C, strain PPZ1, active compounds read low", "value": 0.991}, {"measurement": "normalized growth", "setting": "locus YML032C, strain rad52, active compounds read low", "value": 0.933}, {"measurement": "normalized growth", "setting": "locus YML120C, strain ndi1, active compounds read low", "value": "0.842 (active)"}, {"measurement": "normalized growth", "setting": "locus YML124C, strain tub3, active compounds read low", "value": 0.97}, {"measurement": "normalized growth", "setting": "locus YMR058W, strain fet3, active compounds read low", "value": "0.824 (active)"}, {"measurement": "normalized growth", "setting": "locus YMR078C, strain ctf18, active compounds read low", "value": 0.98}, {"measurement": "normalized growth", "setting": "locus YMR125W, strain sto1, active compounds read low", "value": "0.835 (active)"}, {"measurement": "normalized growth", "setting": "locus YMR129W, active compounds read low", "value": "0.812 (active)"}, {"measurement": "normalized growth", "setting": "locus YMR205C, strain PFK2, active compounds read low", "value": "0.81 (active)"}, {"measurement": "normalized growth", "setting": "locus YMR223W, strain ubp8, active compounds read low", "value": 0.945}, {"measurement": "normalized growth", "setting": "locus YMR231W, strain pep5, active compounds read low", "value": "0.817 (active)"}, {"measurement": "normalized growth", "setting": "locus YMR307W, strain GAS1, active compounds read low", "value": 0.842}, {"measurement": "normalized growth", "setting": "locus YNL067W, strain RPL9B, active compounds read low", "value": 0.967}, {"measurement": "normalized growth", "setting": "locus YNL071W, strain lat1, active compounds read low", "value": "0.849 (active)"}, {"measurement": "normalized growth", "setting": "locus YNL128W, strain TEP1, active compounds read low", "value": 1.01}, {"measurement": "normalized growth", "setting": "locus YNL153C, strain GIM3, active compounds read low", "value": 0.937}, {"measurement": "normalized growth", "setting": "locus YNL183C, strain NPR1, active compounds read low", "value": "0.0159 (active)"}, {"measurement": "normalized growth", "setting": "locus YNL209W, strain ssb2, active compounds read low", "value": "0.862 (active)"}, {"measurement": "normalized growth", "setting": "locus YNL233W, strain BNI4, active compounds read low", "value": "0.852 (active)"}, {"measurement": "normalized growth", "setting": "locus YNL248C, strain rpa49, active compounds read low", "value": 0.921}, {"measurement": "normalized growth", "setting": "locus YNL250W, strain rad50, active compounds read low", "value": 0.994}, {"measurement": "normalized growth", "setting": "locus YNL271C, strain bni1, active compounds read low", "value": 0.982}, {"measurement": "normalized growth", "setting": "locus YNL298W, strain CLA4, active compounds read low", "value": 0.928}, {"measurement": "normalized growth", "setting": "locus YNL307C, strain MCK1, active compounds read low", "value": "0.695 (active)"}, {"measurement": "normalized growth", "setting": "locus YNL322C, strain KRE1 (second series), active compounds read low", "value": "0.801 (active)"}, {"measurement": "normalized growth", "setting": "locus YNR049C, strain mso1, active compounds read low", "value": "0.813 (active)"}, {"measurement": "normalized growth", "setting": "locus YNR052C, strain pop2, active compounds read low", "value": 0.993}, {"measurement": "normalized growth", "setting": "locus YOL012C, strain htz1", "value": 0.909}, {"measurement": "normalized growth", "setting": "locus YOL147C, strain pex11, active compounds read low", "value": 0.975}, {"measurement": "normalized growth", "setting": "locus YOR001W, strain rrp6, active compounds read low", "value": "0.872 (active)"}, {"measurement": "normalized growth", "setting": "locus YOR061W, strain CKA2, active compounds read low", "value": 0.947}, {"measurement": "normalized growth", "setting": "locus YOR069W, strain VPS5, active compounds read low", "value": 0.991}, {"measurement": "normalized growth", "setting": "locus YOR070C, strain gyp1, active compounds read low", "value": "0.848 (active)"}, {"measurement": "normalized growth", "setting": "locus YOR080W, strain dia2, active compounds read low", "value": "0.847 (active)"}, {"measurement": "normalized growth", "setting": "locus YOR083W, strain WHI5, active compounds read low", "value": "0.834 (active)"}, {"measurement": "normalized growth", "setting": "locus YOR106W, strain vam3, active compounds read low", "value": "0.821 (active)"}, {"measurement": "normalized growth", "setting": "locus YOR136W, strain idh2, active compounds read low", "value": 0.983}, {"measurement": "normalized growth", "setting": "locus YOR144C, strain elg1, active compounds read low", "value": 0.978}, {"measurement": "normalized growth", "setting": "locus YOR184W, strain ser1, active compounds read low", "value": "0.819 (active)"}, {"measurement": "normalized growth", "setting": "locus YOR231W, strain MKK1, active compounds read low", "value": "0.105 (active)"}, {"measurement": "normalized growth", "setting": "locus YOR265W, strain rbl2, active compounds read low", "value": "0.843 (active)"}, {"measurement": "normalized growth", "setting": "locus YOR270C, strain vph1, active compounds read low", "value": "0.674 (active)"}, {"measurement": "normalized growth", "setting": "locus YOR290C, strain snf2, active compounds read low", "value": "0.852 (active)"}, {"measurement": "normalized growth", "setting": "locus YOR316C, strain cot1, active compounds read low", "value": 0.988}, {"measurement": "normalized growth", "setting": "locus YPL051W, strain arl3, active compounds read low", "value": "0.831 (active)"}, {"measurement": "normalized growth", "setting": "locus YPL078C, strain atp4, active compounds read low", "value": "0.807 (active)"}, {"measurement": "normalized growth", "setting": "locus YPL106C, strain sse1, active compounds read low", "value": 0.968}, {"measurement": "normalized growth", "setting": "locus YPL240C, strain hsp82, active compounds read low", "value": "0.836 (active)"}, {"measurement": "normalized growth", "setting": "locus YPL256C, strain CLN2, active compounds read low", "value": "0.116 (active)"}, {"measurement": "normalized growth", "setting": "locus YPR119W, strain clb2, active compounds read low", "value": 0.988}, {"measurement": "normalized growth", "setting": "locus YPR141C, strain kar3, active compounds read low", "value": 0.99}, {"measurement": "normalized growth", "setting": "locus YPR163C, strain tif3, active compounds read low", "value": 0.952}, {"measurement": "normalized growth", "setting": "locus YPR167C, strain met16, active compounds read low", "value": 0.944}, {"measurement": "normalized growth", "setting": "strain wtn01, active compounds read low", "value": 0.954}]}]}
